The panel holds about 83,000 compounds, 20% with a hit somewhere; the sample as a whole holds those more often.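 Results are percent growth after 48 hours of single-concentration exposure. 100 means growth as in untreated cells, lower positive values show inhibition; negative values down to -100 show cell death.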 Activity calls are given as the source filed them. The calls were made as follows: active = growth percent below 10; inactive = the rest.
Legend:
Test in all cases: NCI-60 one-dose screen, 48 h (100 = growth as untreated, 0 = no growth, -100 = all killed)
Details in all cases: 10 µM unless noted
SR leukemia = system: SR leukemia
RPMI-8226 leukemia = system: RPMI-8226 leukemia
OVCAR-8 ovarian = system: OVCAR-8 ovarian
OVCAR-5 ovarian = system: OVCAR-5 ovarian
OVCAR-4 ovarian = system: OVCAR-4 ovarian
SK-OV-3 ovarian = system: SK-OV-3 ovarian
IGROV1 ovarian = system: IGROV1 ovarian
OVCAR-3 ovarian = system: OVCAR-3 ovarian
HS 578T breast = system: HS 578T breast
NCI/ADR-RES ovarian = system: NCI/ADR-RES ovarian
T-47D breast = system: T-47D breast
BT-549 breast = system: BT-549 breast
MDA-MB-435 melanoma = system: MDA-MB-435 melanoma
MCF7 breast = system: MCF7 breast
HCT-116 colon = system: HCT-116 colon
HCC-2998 colon = system: HCC-2998 colon
KM12 colon = system: KM12 colon
SW-620 colon = system: SW-620 colon

Measured: growth

O=S(=O)(NCCCNc1nccc(-c2c(-c3ccc(F)c(O)c3)nc3occn23)n1)c1ccc(Cl)cc1
inactive: SR leukemia 55.5% | RPMI-8226 leukemia 40.4% | OVCAR-8 ovarian 66.3% | OVCAR-5 ovarian 118% | OVCAR-4 ovarian 81.3% | SK-OV-3 ovarian 64.4% | IGROV1 ovarian 62.3% | OVCAR-3 ovarian 95.3% | HS 578T breast 64% | NCI/ADR-RES ovarian 96.4% | T-47D breast 69.1% | BT-549 breast 79.4% | MDA-MB-435 melanoma 27.6% | MCF7 breast 55.9% | HCT-116 colon 32.8% | HCC-2998 colon 85.7% | KM12 colon 70.2%

CC(=O)N1N=C(c2ccc(C(F)(F)F)c(F)c2)CC1c1[nH]c(C)c(C(=O)NCC(F)(F)F)c1C (stereo not drawn)
inactive: SR leukemia 86.9% | RPMI-8226 leukemia 90.7% | OVCAR-8 ovarian 41.9% | OVCAR-5 ovarian 79.3% | OVCAR-4 ovarian 13.6% | SK-OV-3 ovarian 75.2% | IGROV1 ovarian 69.5% | OVCAR-3 ovarian 68.3% | HS 578T breast 31.8% | NCI/ADR-RES ovarian 78.5% | T-47D breast 43.5% | BT-549 breast 89.9% | MDA-MB-435 melanoma 76.7% | MCF7 breast 73.6% | HCT-116 colon 34% | HCC-2998 colon 72.1% | KM12 colon 60.2%

CCOC(=O)c1c(NC(=O)c2cccc(C(F)(F)F)c2)sc2c(CN(C)C)c(O)ccc12
inactive: OVCAR-8 ovarian 82.1% | OVCAR-5 ovarian 89.5% | OVCAR-4 ovarian 91.1% | SK-OV-3 ovarian 101% | IGROV1 ovarian 83.1% | OVCAR-3 ovarian 98.5% | HS 578T breast 89.8% | NCI/ADR-RES ovarian 79% | T-47D breast 70.3% | BT-549 breast 96.3% | MCF7 breast 26.3% | HCT-116 colon 33.7% | KM12 colon 79.4%
active: SR leukemia -2.46% | RPMI-8226 leukemia -17.3% | MDA-MB-435 melanoma -22.6% | HCC-2998 colon -64.2%

COc1ccc(/C=N\Nc2nc(SCCC(C)C)nc(-c3ccc(OC)cc3)c2C#N)cc1
active: SR leukemia 4.53% | OVCAR-4 ovarian -57.2%
inactive: RPMI-8226 leukemia 54.4% | OVCAR-8 ovarian 39.5% | OVCAR-5 ovarian 63.3% | SK-OV-3 ovarian 56.9% | IGROV1 ovarian 34.5% | OVCAR-3 ovarian 12.8% | HS 578T breast 29.4% | NCI/ADR-RES ovarian 74.8% | T-47D breast 23.1% | MDA-MB-435 melanoma 71.2% | SW-620 colon 49.6% | MCF7 breast 63.5% | HCT-116 colon 21.1% | HCC-2998 colon 82.1% | KM12 colon 83%

O=C(CN1C(=O)NC2NC(=O)NC21)N/N=C/c1ccccc1[N+](=O)[O-] (stereo not drawn)
inactive: SR leukemia 110% | RPMI-8226 leukemia 109% | OVCAR-8 ovarian 104% | OVCAR-5 ovarian 108% | OVCAR-4 ovarian 99.6% | SK-OV-3 ovarian 104% | IGROV1 ovarian 107% | OVCAR-3 ovarian 123% | HS 578T breast 107% | NCI/ADR-RES ovarian 105% | T-47D breast 104% | MDA-MB-435 melanoma 104% | SW-620 colon 105% | MCF7 breast 85.1% | HCT-116 colon 107% | HCC-2998 colon 118% | KM12 colon 104%

CCCCCC(/C=N\NC(=S)N/N=C/C(=C/c1ccccc1)CCCCC)=C\c1ccccc1
inactive: SR leukemia 56.2% | RPMI-8226 leukemia 44.7% | OVCAR-8 ovarian 64.4% | OVCAR-5 ovarian 105% | OVCAR-4 ovarian 56.2% | SK-OV-3 ovarian 85.9% | IGROV1 ovarian 64.1% | OVCAR-3 ovarian 26.2% | HS 578T breast 73.8% | NCI/ADR-RES ovarian 60.2% | T-47D breast 83.9% | MDA-MB-435 melanoma 81.6% | SW-620 colon 81.2% | MCF7 breast 75.9% | HCT-116 colon 53.3% | HCC-2998 colon 64.6% | KM12 colon 66.7%

O=C(Nc1ccc(Oc2cccc(Cl)c2)c(Cl)c1)c1cccnc1
inactive: SR leukemia 19.9% | RPMI-8226 leukemia 11.9% | OVCAR-8 ovarian 32.1% | OVCAR-5 ovarian 71.2% | OVCAR-4 ovarian 47.8% | SK-OV-3 ovarian 34.3% | IGROV1 ovarian 42.1% | HS 578T breast 31.1% | NCI/ADR-RES ovarian 11.9% | T-47D breast 35.6% | BT-549 breast 53.3% | MCF7 breast 21.6% | HCT-116 colon 29.9% | HCC-2998 colon 58% | KM12 colon 28.1%
active: OVCAR-3 ovarian 2.66% | MDA-MB-435 melanoma -44.3%

NC(Cc1ccc(O)c([N+](=O)[O-])c1)C(=O)O (stereo not drawn)
inactive: SR leukemia 89.1% | RPMI-8226 leukemia 95% | OVCAR-8 ovarian 103% | OVCAR-5 ovarian 107% | OVCAR-4 ovarian 95.2% | SK-OV-3 ovarian 115% | IGROV1 ovarian 85% | OVCAR-3 ovarian 105% | HS 578T breast 98.4% | NCI/ADR-RES ovarian 99% | T-47D breast 103% | MDA-MB-435 melanoma 112% | SW-620 colon 104% | MCF7 breast 98% | HCT-116 colon 98.5% | HCC-2998 colon 99.6% | KM12 colon 103%

N#CSCC1CC(O)(c2ccccc2)CC(c2ccc(F)cc2)O1 (stereo not drawn)
active: SR leukemia -29.6% | RPMI-8226 leukemia -22.4% | OVCAR-3 ovarian -79.3% | HS 578T breast -22.7% | NCI/ADR-RES ovarian -3.67% | MDA-MB-435 melanoma 0.665% | SW-620 colon -58.8% | MCF7 breast -17% | HCT-116 colon -60.4% | KM12 colon -49.3%
inactive: OVCAR-8 ovarian 10.3% | OVCAR-5 ovarian 85.6% | OVCAR-4 ovarian 26.1% | SK-OV-3 ovarian 52.7% | IGROV1 ovarian 51.1% | T-47D breast 12.5% | HCC-2998 colon 72%

COC12C=C/C(=C(/C(=O)OCc3ccncc3)C(=O)CCCCCCCCC3(OC)C=C/C(=C(/C(=O)OCc4ccncc4)C(=O)CCCCCCCC1)O3)O2
inactive: OVCAR-8 ovarian 14.7% | SK-OV-3 ovarian 40.1% | HS 578T breast 34.6%
active: SR leukemia -16.2% | RPMI-8226 leukemia -24.7% | OVCAR-5 ovarian -20.7% | OVCAR-4 ovarian -2.29% | IGROV1 ovarian -32.2% | OVCAR-3 ovarian -74.3% | NCI/ADR-RES ovarian 5.85% | T-47D breast 8.61% | BT-549 breast -14.7% | MDA-MB-435 melanoma -53.8% | MCF7 breast -42.2% | HCT-116 colon -62.2% | HCC-2998 colon -83.4% | KM12 colon -77.2%

CCCCn1c(=O)[nH]c(N)c([C@@H]2c3c([nH]c(=O)n(CCCC)c3=O)Oc3ccc4ccccc4c32)c1=O
inactive: RPMI-8226 leukemia 77.8% | OVCAR-5 ovarian 92.3% | OVCAR-4 ovarian 86.2% | SK-OV-3 ovarian 85% | HS 578T breast 103% | T-47D breast 81.1% | BT-549 breast 46.9% | MCF7 breast 46% | HCC-2998 colon 83.3%
active: SR leukemia 9.35% | OVCAR-8 ovarian 7.15% | IGROV1 ovarian 1.79% | OVCAR-3 ovarian -92.1% | NCI/ADR-RES ovarian 9.83% | MDA-MB-435 melanoma 5.95% | HCT-116 colon -26.3% | KM12 colon -44.1%

CC1CCN(S(=O)(=O)c2ccc(S(=O)(=O)N3CCCC(c4nc5c(nnn5Cc5cccc(Cl)c5)c(=O)[nH]4)C3)cc2)CC1 (stereo not drawn)
active: MDA-MB-435 melanoma -30.9%
inactive: SR leukemia 10.5% | RPMI-8226 leukemia 19.9% | OVCAR-8 ovarian 61.5% | OVCAR-5 ovarian 97.1% | OVCAR-4 ovarian 64.5% | SK-OV-3 ovarian 72.9% | IGROV1 ovarian 60% | OVCAR-3 ovarian 34.3% | HS 578T breast 33.1% | NCI/ADR-RES ovarian 88.6% | T-47D breast 50.3% | BT-549 breast 67.9% | HCT-116 colon 15.1% | HCC-2998 colon 70.8% | KM12 colon 39.3%

COc1cccc(CNc2ccc3ncnc(Nc4ccc(F)c(Cl)c4)c3c2)c1
inactive: SR leukemia 50.5% | RPMI-8226 leukemia 68.3% | OVCAR-8 ovarian 59.3% | OVCAR-5 ovarian 72.2% | OVCAR-4 ovarian 60.6% | SK-OV-3 ovarian 42.6% | IGROV1 ovarian 36.8% | OVCAR-3 ovarian 53.8% | HS 578T breast 87.4% | NCI/ADR-RES ovarian 54.7% | T-47D breast 51.3% | BT-549 breast 86.8% | MDA-MB-435 melanoma 78.3% | HCT-116 colon 64.9% | HCC-2998 colon 86.4% | KM12 colon 76.6%

C=CC(=O)N1CCN(c2cccc(Oc3nccc(Nc4nnc(-c5ccc(Br)cc5)s4)n3)c2)CC1
inactive: SR leukemia 29.9% | RPMI-8226 leukemia 50.4% | OVCAR-8 ovarian 66% | OVCAR-5 ovarian 89.9% | OVCAR-4 ovarian 88.9% | SK-OV-3 ovarian 80.2% | IGROV1 ovarian 55.9% | OVCAR-3 ovarian 19.2% | HS 578T breast 67.5% | NCI/ADR-RES ovarian 48.4% | T-47D breast 63.6% | SW-620 colon 35.2% | HCT-116 colon 58.4% | HCC-2998 colon 89.9%
active: MDA-MB-435 melanoma -5.55%

COc1ccc2c(c1OC)CO[C@@H]2[C@H]1c2c(cc3c(c2OC)OCO3)CCN1S(=O)(=O)c1cn(C)cn1
inactive: SR leukemia 23.7% | RPMI-8226 leukemia 16.5% | OVCAR-8 ovarian 20.4% | OVCAR-5 ovarian 35.1% | OVCAR-4 ovarian 51.5% | SK-OV-3 ovarian 22.2% | IGROV1 ovarian 24.7% | HS 578T breast 15.5% | T-47D breast 33.4% | BT-549 breast 38.2% | SW-620 colon 25.4% | MCF7 breast 16.9% | HCT-116 colon 14.4% | HCC-2998 colon 11.7% | KM12 colon 11.3%
active: OVCAR-3 ovarian -35.3% | MDA-MB-435 melanoma -27.3%

O=c1scc(-c2ccc(C(F)(F)F)cc2)s1
inactive: SR leukemia 89.9% | RPMI-8226 leukemia 97.7% | OVCAR-8 ovarian 94.7% | OVCAR-5 ovarian 95.6% | OVCAR-4 ovarian 76.8% | SK-OV-3 ovarian 99.3% | IGROV1 ovarian 72.6% | OVCAR-3 ovarian 103% | HS 578T breast 92.1% | NCI/ADR-RES ovarian 102% | T-47D breast 95.6% | MDA-MB-435 melanoma 87.5% | SW-620 colon 96.8% | MCF7 breast 64.9% | HCT-116 colon 100% | HCC-2998 colon 76.7% | KM12 colon 109%
